Compound activity deposited in PubChem BioAssay by National Center for Advancing Translational Sciences (NCATS).
GPT2 inh = Primary qHTS assay for inhibitors of Glutamate pyruvate transaminase 2 (GPT2); Alanine aminotransferase 2 (Homo sapiens), Q8TD30; Recombinant GPT2, coupled pyruvate oxidase/HRP Amplex Red fluorescence; Potency, µM (titrated, usually from 57.7 µM), without a hit: top-dose activity change, negative = inhibition, actives largely listed as inhibitors; 0.25% of 100,000 active; further: nearly all actives have a fitted effect of over 60% in size
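Inhibition is scored from Amplex Red fluorescence generated when pyruvate oxidase and HRP act on pyruvate released by GPT2. Reactions contain 10ng/uL enzyme, 250uM a-KG and 2mM L-alanine and run 30 min at room temperature.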
HEK293 tox = Cytotoxic Profiling in HEK 293 Cell Line of Diverse Libraries Using Quantitative High-Throughput Screening. HEK 293 viability, ATP luminescence (CellTiter-Glo), 48-72 h. Potency, µM (doses to about 115 µM), inactives show top-dose activity change, negative = cytotoxicity, hits mostly inhibitors. 6.6% of 94,000 active; further: nearly all actives have a fitted effect of over 60% in size
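CellTiter-Glo luminescence (cellular ATP) was read after 48 or 72 hr of compound exposure at 37 degree Celsius. Cells were HEK 293 plated at 250 cells/well.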
3T3 cytotox = Cytotoxic Profiling in NIH 3T3 Cell Line of Diverse Libraries Using Quantitative High-Throughput Screening; NIH 3T3 viability, CellTiter-Glo ATP luminescence, 48-72 h; Potency, µM (titrated, usually from 96.7 µM), for the others: top-dose activity change, negative = cytotoxicity, most hits filed as inhibitors; 4.3% of 94,000 active; further: nearly all actives have a fitted effect of over 55% in size
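Cytotoxicity was measured by CellTiter-Glo ATP luminescence after 48 or 72 h compound exposure at 37 °C. Mouse NIH 3T3 fibroblasts were seeded at 400 cells/well and dosed by 23 nL pin transfer.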
Luciferase inh = Firefly luciferase inhibition profiling of diverse chemical library using quantitative high-throughput screening; AID 1347043, 2019; Potency, µM (titrated, usually from 115 µM), most hits filed as inhibitors; purified P. pyralis luciferase, luminescence, biochemical; 2.5% of 76,000 active; Luciferin 4-monooxygenase (Photinus pyralis), P08659; further: nearly all actives have a fitted effect of over 65% in size
Target sequence (P08659 whole entry, looked up): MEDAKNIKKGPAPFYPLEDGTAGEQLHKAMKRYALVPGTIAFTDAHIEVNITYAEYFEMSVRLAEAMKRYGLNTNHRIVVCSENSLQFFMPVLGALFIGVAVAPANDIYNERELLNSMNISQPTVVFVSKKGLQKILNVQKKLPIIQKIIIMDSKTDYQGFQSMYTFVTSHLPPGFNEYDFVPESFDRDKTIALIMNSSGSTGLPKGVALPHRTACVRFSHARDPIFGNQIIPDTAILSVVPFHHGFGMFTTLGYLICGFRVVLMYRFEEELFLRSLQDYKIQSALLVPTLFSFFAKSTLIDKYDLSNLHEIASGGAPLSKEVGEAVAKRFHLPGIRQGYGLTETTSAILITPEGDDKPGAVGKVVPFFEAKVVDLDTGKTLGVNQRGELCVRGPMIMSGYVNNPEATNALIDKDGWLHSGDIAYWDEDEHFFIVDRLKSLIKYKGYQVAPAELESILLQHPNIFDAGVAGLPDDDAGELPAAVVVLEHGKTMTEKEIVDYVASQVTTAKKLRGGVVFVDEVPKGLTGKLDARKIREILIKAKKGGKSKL
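Biochemical qHTS: compound (6-point titration) added to 10uM D-luciferin plus 10uM ATP in Tris acetate pH 7.5 buffer with Mg, Tween-20 and BSA, then purified enzyme at 10nM; light output imaged.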
hNpr1 antagonist = Natriuretic polypeptide receptor (hNpr1) antagonism - Primary qHTS; Atrial natriuretic peptide receptor 1 (Homo sapiens), P16066; HEK293 hNpr1 GloSensor cGMP, ANP-stimulated luminescence; Potency, µM (series often up to 46.3 µM), for inactives: at the highest dose activity change, negative = inhibition, actives largely listed as inhibitors; 1.6% of 76,000 active; AID 1347048, 2019; calls by dose curve; further: nearly all actives have a fitted effect of over 60% in size
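Compound pre-incubated 30 min at room temperature on GloSensor-loaded HEK293 cells stably carrying hNpr1 and the pGS-40F cGMP biosensor. Stimulation uses hNppA at 0.1 nM final; luminescence is taken at baseline and 20 min post-agonist.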
Numbers without * were called inactive; i = inactive; ? = inconclusive; . = not tested or not shown; ! = not active in a repeat; [ ] = another dose, or the depositor's remark. An excerpt weighted towards active compounds, which were near 10% of everything screened. Unless noted, the call rests on the fitted dose curve; in most records, active means well fitted curve in the direction sought with a large enough effect; inconclusive means small, poorly fitted or top-dose-only effect, or another doubt; inactive means no such curve, though single readings can be large; an effect the other way counts as inactive or inconclusive. On the % scale 0 is the no-effect control and ±100 the full control effect; potency means the concentration at half of the fitted maximal effect.

SMILES	GPT2 inh	HEK293 tox	3T3 cytotox	Luciferase inh	hNpr1 antagonist
CC1(c2ccccc2)N(Cc2cccnc2)C(=O)OC12CCN(C(=O)C1CCC1)CC2 (stereo not given)	4%[88.5 µM]	-15%[172 µM]	18µM*	i	0%[70.6 µM]
Cc1ccc([S+](=O)([O-])NC2CCN(Cc3cccc(-c4cccc(C)c4)c3)CC2)cc1	-8%	25µM*	16µM*	.	.
O=C(Nc1ccc2c(c1)OCCO2)N1CCC2(CC1)CC(N1CCOCC1)CCO2 (stereo not given)	i	2%	-13%	.	.
COCC(=O)N[C@H]1C[C@@H](Cc2cc(CN(C)Cc3ccccc3)on2)C1(C)C	?	?	?	i	-18%[70.6 µM]
O=C(CC1CCCC1)N1CC(c2nc(CCOCc3ccccc3)no2)C1	2%	?	-28%	.	.
COc1ccc(-c2cc3c(cn2)CN(CCc2ccccc2)CCN3)cc1OC	-6%[88.5 µM]	63µM*	40µM*	71µM*	-19%[70.6 µM]
O=C(NCC1Cn2cccc2C(=O)N1Cc1ccccc1)c1ccccn1 (stereo not given)	i	-10%	3%	i	2%
COc1ccc(-c2cc(C[C@@H]3CC[C@H](O)[C@@H](CN(Cc4ccccc4OC)Cc4ccccc4OC)O3)no2)cc1	-7%	?	?	?	10µM*
Cc1cc(F)ccc1NC(=O)c1cc(-c2ccc[nH]2)n[nH]1	0%	?	-18%	40µM*	1%
O=C1NC(=NC2CCCCC2)C2(CCN(Cc3ccccc3)C2)N1c1cccnc1 (stereo not given)	4%	-19%	?	.	.
O=C(NCCCc1ccccc1)c1ccc2nc(-c3cccnc3Cl)oc2c1	0%[88.5 µM]	?	45µM*	.	.
C#CCNC(=O)[C@@H]1Cc2cn(Cc3cccnc3)c3cccc(c23)[C@H](CC(C)C)N1	-22%[88.5 µM]	56µM*	79µM*	i	-1%[70.6 µM]
OCc1cccc(-c2ccc3ncc(Nc4cccnc4)n3n2)c1	?	-10%[172 µM]	?	i	2%[70.6 µM]
COc1ccc(-c2noc([C@@H]3Cc4nc[nH]c4CN3Cc3cccs3)n2)cc1	-3%[88.5 µM]	?	89µM*	71µM*	-17%[70.6 µM]
Cn1ncc(N2CCCC(CC(=O)Nc3cccc(Cl)c3)C2)cc1=O (stereo not given)	i	?	?	i	-2%
CN1CC2(CCN(C3CCN(CCc4ccccc4)CC3)C2)OC1=O (stereo not given)	0%	1%	-3%	i	5%
CCN(CC)c1ccc(C(=O)N2CCCC(n3cc(-c4nc(C(C)C)no4)nn3)C2)cc1 (stereo not given)	i	?	?	i	-14%
O=C(NCc1ccc(F)c(F)c1)c1ccc2nnc(-c3cc(C(F)(F)F)cc(C(F)(F)F)c3)n2c1	0%	?	?	.	.
COc1ccc(CC(=O)NC2CN(c3ccnc4ccnn34)C2)cc1	i	?	?	.	.
O=C(c1ccccc1Cl)N1CCc2nc(C3CC3)nc(-c3ccc(O)cc3)c2C1	5%	?	?	.	.
COc1cccc(F)c1-c1ccc2c(n1)c(=O)ncn2Cc1ccccc1	0%[88.5 µM]	2%[172 µM]	?	i	-1%[70.6 µM]
O=C(Cc1cccc(F)c1)NC1CCN(c2ccc(F)cc2)C1=O (stereo not given)	4%	-25%	-13%	i	-1%
O=C([C@@H]1C[C@H](F)CN1C(=O)Nc1cccc(C(F)(F)F)c1)N1CCc2ccccc2C1	i	32µM*	22µM*	i	0%
COc1cccc(-c2ccc(CN3CCCC(NC(=O)c4ccccn4)C3)cc2)c1 (stereo not given)	-12%	25µM*	?	.	.
COCCn1ncc(N2CCCC(CC(=O)Nc3ccc(C)c(F)c3)C2)cc1=O (stereo not given)	i	-20%	?	i	-4%
SMILES	GPT2 inh	HEK293 tox	3T3 cytotox	Luciferase inh	hNpr1 antagonist
O=C(COc1ccccc1)N1CCc2c(n(Cc3cccnc3)n(CCc3ccccc3)c2=O)C1	i	-32%	35µM*	i	-5%
OCCC1CN(Cc2nc3ccccc3s2)CCN1Cc1ccc(F)c(F)c1 (stereo not given)	i	79µM*	-23%	i	-30%
COc1cccc(-c2nc3c([nH]2)CN(c2cc(C4CC4)ncn2)CC3)c1	-6%[11.5 µM]	35µM*	?	25µM*	?
CC(=O)O[C@H]1C[C@@](O)(C(C)C)[C@@H]2[C@@H](OC(=O)c3ccc(O)cc3)CC(C)=CC[C@@]12C	0%[27.3 µM]	.	.	.	.
Cc1cccc(NC(=O)N2CCC(c3cc(-c4cccc(C)c4)n[nH]3)CC2)c1	?	?	?	i	-15%
CN1CCN(C(=O)c2cc(-c3ccc(Cl)cc3Cl)nc3c2cnn3C)CC1	-17%	-4%	-22%	.	.
COCCCN1CC2(CCN(Cc3ccc4c(c3)CC(C)O4)CC2)CC1=O (stereo not given)	-2%[11.5 µM]	-9%	3%	i	6%
CN1C(=O)c2cccn2CC1CNC(=O)CCc1nc2ccccc2s1 (stereo not given)	-2%	0%	-9%	i	-9%
COc1ccc(CNC(=O)C[C@@H]2CCNC[C@@H]2Cc2cc(CSc3ccccc3)on2)cc1	i	50µM*	?	i	-29%
Cc1ccc(-c2cccc(CN3CCCC3C(=O)NCc3cccc(C(F)(F)F)c3)c2)cc1Cl (stereo not given)	.	40µM*	40µM*	.	.
O=C(NCCN1CCCC1)c1ccc(-c2ccc(N3CCSCC3)nc2)cc1	1%	?	?	14µM*	-17%
O=C(c1cnco1)N1CC(F)(F)C[C@H]1c1nc(-c2ccccc2)no1	i	-3%	-18%	i	-15%
O=C(c1ccc2cc[nH]c2c1)N1CCC2(CC1)N=C(c1ccccc1)NO2	2%	?	-20%	28µM*	-20%
COc1cccc(CNC(=O)c2ccc3nnc(-c4cc(C(F)(F)F)cc(C(F)(F)F)c4)n3c2)c1	-9%	?	?	.	.
COc1ccc(-c2cc(N3CCN(C(=O)c4cc5ccccc5[nH]4)CC3)n[nH]2)cc1	i	28µM*	20µM*	?	-28%
O=C(c1ccc(F)cc1)N1CCC2(C1)C(=O)N(CCc1ccccc1)c1ccccc12 (stereo not given)	-15%	40µM*!	?	i	0%
CN(Cc1cccnc1)C1CCCc2ccccc21 (stereo not given)	i	56µM*	?	i	0%[70.6 µM]
